The source of these data is PubChem BioAssay (EPA / NIEHS).

The target of assay [1] is human Matrix Metalloproteinase-9 (MMP9), MMP9 (gene 4318) (UniProt P14780). The assay can be described thus: NVS_ENZ_hMMP9: NovaScreen (NVS) Enzymatic Assay for human Matrix Metalloproteinase-9 (MMP9) (AID 2283190).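 Note: cell-free recombinant MMP9 protease activity read by fluorescent substrate signal; active means inhibition seen as loss of fluorescence signal versus DMSO.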 The gist of the method:
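Screening concentration 25 uM, duplicate wells, then dose series for confirmation. Cell-free enzymatic reaction measured by fluorescence intensity 1 h post-dosing; decreased signal versus DMSO taken as activity.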

Assay [2] has as its target human Protein Tyrosine Phosphatase Receptor Type M (PTPRM), PTPRM (gene 5797) (UniProt P28827). The assay can be described thus: NVS_ENZ_hPTPRM: NovaScreen (NVS) Enzymatic Assay for human Protein Tyrosine Phosphatase Receptor Type M (PTPRM) (AID 2283215). The gist of the method: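 Cell-free recombinant PTPRM with fluorogenic substrate; product separated from substrate by electrophoretic mobility shift and read by fluorescence, 1.33 h after dosing. Primary screen single concentration (25 uM) in duplicate; actives retested in concentration series; loss of signal versus DMSO.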

Assay [3] concerns the target human Sirtuin 3 (SIRT3), SIRT3 (gene 23410) (UniProt Q9NTG7). The assay can be described thus: NVS_ENZ_hSIRT3: NovaScreen (NVS) Enzymatic Assay for human Sirtuin 3 (SIRT3) (AID 2283222). In short, it runs like this:
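Cell-free enzyme assay with recombinant protein and fluorescent substrate, product separated by electrophoretic mobility shift; read 1 hour after dosing. Screened in duplicate at 25 uM, then singleton concentration-response up to 50 uM; loss of signal versus DMSO.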

Assay [4] deals with human Phosphodiesterase 5 (PDE5), PDE5A (gene 8654) (UniProt O76074). The assay is described as follows: NVS_ENZ_hPDE5: NovaScreen (NVS) Enzymatic Assay for human Phosphodiesterase 5 (PDE5) (AID 2283194). The gist of the method:
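Recombinant human PDE5 with specific substrate, read 1 h after dosing by fluorescence with electrophoretic mobility-shift separation of substrate and product. Initial single-concentration duplicate screen at 25 uM, actives followed in concentration series; loss of activity versus DMSO.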

Assay [5] has as its target Collagenase 3 (Homo sapiens) (UniProt P45452). The assay is described as follows: NVS_ENZ_hMMP13: NovaScreen (NVS) Enzymatic Assay for human Matrix Metalloproteinase-13 (MMP13) (AID 2283182). In short, it runs like this:
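Recombinant MMP13 cleaving fluorescent substrate, cell-free, measured 1 h after dosing. Primary duplicate screen at 25 uM; actives tested in concentration-response up to 50 uM; loss of signal relative to DMSO.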

For assay [6], the target named is human Matrix Metalloproteinase-7 (MMP7), MMP7 (gene 4316) (UniProt P09237). The assay can be described thus: NVS_ENZ_hMMP7: NovaScreen (NVS) Enzymatic Assay for human Matrix Metalloproteinase-7 (MMP7) (AID 2283183). In short, it runs like this:
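Cell-free fluorescence enzymatic assay read 1 h after compound addition, activity loss analyzed against DMSO. Primary duplicate testing at 25 uM; compounds meeting threshold rerun in singleton concentration-response up to 50 uM.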

Assay [7] deals with human Matrix Metalloproteinase-2 (MMP2), MMP2 (gene 4313) (UniProt P08253). The assay is described as follows: NVS_ENZ_hMMP2: NovaScreen (NVS) Enzymatic Assay for human Matrix Metalloproteinase-2 (MMP2) (AID 2283184). The gist of the method: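 Cell-free recombinant MMP2 activity with a fluorescent substrate, read 1 h after dosing. Primary screen in duplicate at 25 uM; actives then run in concentration series; loss of signal fitted versus DMSO.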

Assay [8] concerns the target human Mitogen- and Stress-activated Protein Kinase-1 (Msk1), RPS6KA5 (gene 9252) (UniProt O75582). The assay is described as follows: NVS_ENZ_hMsk1: NovaScreen (NVS) Enzymatic Assay for human Mitogen- and Stress-activated Protein Kinase-1 (Msk1) (AID 2283187). The gist of the method:
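Recombinant kinase with fluorescent substrate; product separated by electrophoretic mobility shift, read 1 h after dosing. Screened in duplicate at 25 uM; hits (e.g. ≥30% inhibition) tested in concentration–response up to 50 uM. DMSO baseline.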

The target in assay [9] is human Phosphodiesterase 4A1 (PDE4A1), PDE4A (gene 5141) (UniProt P27815). The assay can be described thus: NVS_ENZ_hPDE4A1: NovaScreen (NVS) Enzymatic Assay for human Phosphodiesterase 4A1 (PDE4A1) (AID 2283191). In short, it runs like this: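 Cell-free recombinant human PDE4A1 with fluorescent substrate; product separated by electrophoretic mobility shift, 1 h. Screened at 25 uM, then up to 50 uM in concentration-response; loss of signal fitted against DMSO.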

Assay [10] deals with cAMP-dependent protein kinase catalytic subunit alpha (Homo sapiens) (UniProt P17612). The assay can be described thus: NVS_ENZ_hPKA: NovaScreen (NVS) Enzymatic Assay for human Protein Kinase A (PKA) (AID 2283192). The gist of the method:
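Recombinant human PKA with specific fluorescent substrate, product separated by electrophoretic mobility shift, read 1 h after dosing. Primary screen at 25 uM in duplicate; actives then run in concentration-response up to 50 uM, activity relative to DMSO.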

The target of assay [11] is Tyrosine-protein phosphatase non-receptor type 13 (Homo sapiens) (UniProt Q12923). The assay can be described thus: NVS_ENZ_hPTPN13: NovaScreen (NVS) Enzymatic Assay for human Protein Tyrosine Phosphatase Non-receptor Type 13 (PTPN13) (AID 2283205). In short, it runs like this: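 Cell-free assay of recombinant human PTPN13 with a fluorescent substrate, product separated by electrophoretic mobility shift and read 0.5 h after dosing. Primary screen at 25 uM in duplicate, then concentration-response up to 50 uM. Loss of signal fitted against DMSO.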

The target in assay [12] is Tyrosine-protein phosphatase non-receptor type 14 (Homo sapiens) (UniProt Q15678). The assay is described as follows: NVS_ENZ_hPTPN14: NovaScreen (NVS) Enzymatic Assay for human Protein Tyrosine Phosphatase Non-receptor Type 14 (PTPN14) (AID 2283206). The gist of the method:
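Cell-free recombinant human PTPN14 with fluorescent substrate, read 0.5 h after dosing by fluorescence and electrophoretic mobility shift separating substrate from product. Primary screen at 25 uM in duplicate; hits run to 50 uM maximum; loss of signal versus DMSO.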

Assay [13] concerns the target human Protein Tyrosine Phosphatase Receptor Type F (PTPRF), PTPRF (gene 5792) (UniProt P10586). The assay is described as follows: NVS_ENZ_hPTPRF: NovaScreen (NVS) Enzymatic Assay for human Protein Tyrosine Phosphatase Receptor Type F (PTPRF) (AID 2283213). The gist of the method: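 Cell-free fluorescence enzyme assay with recombinant protein and substrate; product separated by electrophoretic mobility shift. Read 1 h after dosing, single 25 uM duplicate screen, then concentration-response up to 50 uM; loss of signal vs DMSO.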

For assay [14], the target named is human SRC Proto-Oncogene, Non-receptor Tyrosine Kinase (SRC), SRC (gene 6714) (UniProt P12931). The assay can be described thus: NVS_ENZ_hSRC: NovaScreen (NVS) Enzymatic Assay for human SRC Proto-Oncogene, Non-receptor Tyrosine Kinase (SRC) (AID 2283223). The gist of the method:
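Cell-free kinase activity assay with fluorescent substrate, product separated by electrophoretic mobility shift, read 1 h after dosing. Duplicate single point at 25 uM, then concentration-response up to 50 uM; loss of signal versus DMSO.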

In assay [15] the target is human Matrix Metalloproteinase-3 (MMP3), MMP3 (gene 4314) (UniProt P08254). The assay is described as follows: NVS_ENZ_hMMP3: NovaScreen (NVS) Enzymatic Assay for human Matrix Metalloproteinase-3 (MMP3) (AID 2283185). The gist of the method: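 Cell-free recombinant human MMP3 activity, fluorescence intensity read 1 h after dosing. Primary screen duplicate at 25 uM, actives retested in concentration series; loss of signal vs DMSO baseline.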

The target of assay [16] is human Protein Tyrosine Phosphatase Non-receptor Type 1 (PTPN1), PTPN1 (gene 5770) (UniProt P18031). The assay is described as follows: NVS_ENZ_hPTPN1: NovaScreen (NVS) Enzymatic Assay for human Protein Tyrosine Phosphatase Non-receptor Type 1 (PTPN1) (AID 2283201). The gist of the method:
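Cell-free fluorogenic-substrate activity assay on recombinant enzyme, read 1.33 h after dosing by fluorescence and electrophoretic mobility shift; loss of signal vs DMSO baseline. Primary screen in duplicate at 25 uM, hits then run in concentration-response up to 50 uM.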

Assay [17] deals with Tyrosine-protein phosphatase non-receptor type 11 (Homo sapiens) (UniProt Q06124). The assay is described as follows: NVS_ENZ_hPTPN11: NovaScreen (NVS) Enzymatic Assay for human Protein Tyrosine Phosphatase Non-receptor Type 11 (PTPN11) (AID 2283202). In short, it runs like this: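 Recombinant human PTPN11 activity on a fluorescent substrate, with substrate/product separated by electrophoretic mobility shift; read 0.5 h after dosing, loss of signal vs DMSO. Duplicate 25 uM screen, then concentration-response up to 50 uM.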

Assay [18] concerns the target human Sirtuin 2 (SIRT2), SIRT2 (gene 22933) (UniProt Q8IXJ6). The assay can be described thus: NVS_ENZ_hSIRT2: NovaScreen (NVS) Enzymatic Assay for human Sirtuin 2 (SIRT2) (AID 2283217). The gist of the method: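 Cell-free recombinant human SIRT2, fluorescent substrate with product separated by electrophoretic mobility shift, 1 hr. Screened in duplicate at 25 uM; hits rerun singly in concentration-response up to 50 uM, relative to DMSO.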

Assay [19] addresses human Sirtuin 1 (SIRT1), SIRT1 (gene 23411) (UniProt Q96EB6). The assay can be described thus: NVS_ENZ_hSIRT1: NovaScreen (NVS) Enzymatic Assay for human Sirtuin 1 (SIRT1) (AID 2283219). In short, it runs like this: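 Cell-free recombinant SIRT1 with a fluorescent substrate; substrate and product separated by electrophoretic mobility shift and read by fluorescence intensity, 1 h after dosing. Primary screen at 25 uM in duplicate; hits re-run in concentration-response up to 50 uM, relative to DMSO.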

Assay [20] concerns the target human Protein Tyrosine Phosphatase Non-receptor Type 6 (PTPN6), PTPN6 (gene 5777) (UniProt P29350). The assay can be described thus: NVS_ENZ_hPTPN6: NovaScreen (NVS) Enzymatic Assay for human Protein Tyrosine Phosphatase Non-receptor Type 6 (PTPN6) (AID 2283210). In short, it runs like this: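 Cell-free assay with recombinant PTPN6 expressed in SF9 cells, fluorescent substrate, product separated from substrate by electrophoretic mobility shift; read 1.33 hours after dosing. Primary screen in duplicate at 25 uM, actives retested in concentration series; DMSO baseline.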

Where “and” joins values, the source holds several entries; their conditions need not be identical. Identical values can stand only once. Results filed as inconclusive are left out. Calls of active or inactive are those of the source. Rule for the calls: active = hit-call score of the fitted dose curve at least 0.9, where 1 is the maximum; inconclusive = response in the unintended direction; inactive = score below 0.9.

Chain of human Protein Tyrosine Phosphatase Receptor Type M (PTPRM), PTPRM (gene 5797) (P28827 whole entry, looked up): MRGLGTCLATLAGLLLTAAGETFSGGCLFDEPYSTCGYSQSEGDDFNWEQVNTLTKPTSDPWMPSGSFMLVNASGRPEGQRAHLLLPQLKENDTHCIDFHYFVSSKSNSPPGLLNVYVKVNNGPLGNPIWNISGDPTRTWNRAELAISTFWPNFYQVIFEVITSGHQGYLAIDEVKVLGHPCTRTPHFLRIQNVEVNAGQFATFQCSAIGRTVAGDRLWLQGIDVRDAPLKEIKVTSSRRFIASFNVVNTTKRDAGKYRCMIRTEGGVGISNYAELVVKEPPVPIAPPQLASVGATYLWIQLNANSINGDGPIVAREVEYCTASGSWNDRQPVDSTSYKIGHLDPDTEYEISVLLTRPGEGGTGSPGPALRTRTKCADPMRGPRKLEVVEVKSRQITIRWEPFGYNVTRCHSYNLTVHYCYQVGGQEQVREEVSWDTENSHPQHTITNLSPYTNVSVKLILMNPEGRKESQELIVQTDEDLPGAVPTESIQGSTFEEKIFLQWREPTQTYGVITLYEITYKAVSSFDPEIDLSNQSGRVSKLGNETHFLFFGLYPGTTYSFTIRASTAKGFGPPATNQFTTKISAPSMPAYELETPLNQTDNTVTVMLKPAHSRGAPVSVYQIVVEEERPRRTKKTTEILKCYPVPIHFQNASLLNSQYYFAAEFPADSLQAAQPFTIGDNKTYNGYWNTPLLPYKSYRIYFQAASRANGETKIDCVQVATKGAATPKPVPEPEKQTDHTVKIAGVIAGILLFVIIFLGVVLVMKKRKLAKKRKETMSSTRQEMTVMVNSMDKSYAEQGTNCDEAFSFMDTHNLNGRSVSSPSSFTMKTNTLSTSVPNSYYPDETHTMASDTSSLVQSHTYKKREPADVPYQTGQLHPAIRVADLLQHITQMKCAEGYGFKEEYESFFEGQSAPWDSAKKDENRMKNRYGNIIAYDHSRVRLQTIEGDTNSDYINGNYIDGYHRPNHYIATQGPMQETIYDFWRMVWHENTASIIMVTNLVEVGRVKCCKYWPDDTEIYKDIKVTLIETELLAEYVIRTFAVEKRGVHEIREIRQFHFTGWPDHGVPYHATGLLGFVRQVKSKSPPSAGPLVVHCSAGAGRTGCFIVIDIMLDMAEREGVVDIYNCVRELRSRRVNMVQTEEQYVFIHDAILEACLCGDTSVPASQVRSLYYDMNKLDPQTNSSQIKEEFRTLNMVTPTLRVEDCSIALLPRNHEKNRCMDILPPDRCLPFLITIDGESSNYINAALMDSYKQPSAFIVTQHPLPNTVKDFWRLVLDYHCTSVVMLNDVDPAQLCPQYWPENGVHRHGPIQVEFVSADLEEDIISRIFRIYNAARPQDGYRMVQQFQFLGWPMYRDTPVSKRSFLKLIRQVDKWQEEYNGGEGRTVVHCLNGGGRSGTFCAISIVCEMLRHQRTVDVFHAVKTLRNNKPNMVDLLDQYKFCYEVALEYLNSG
Chain of human Sirtuin 3 (SIRT3), SIRT3 (gene 23410) (Q9NTG7 whole entry, looked up): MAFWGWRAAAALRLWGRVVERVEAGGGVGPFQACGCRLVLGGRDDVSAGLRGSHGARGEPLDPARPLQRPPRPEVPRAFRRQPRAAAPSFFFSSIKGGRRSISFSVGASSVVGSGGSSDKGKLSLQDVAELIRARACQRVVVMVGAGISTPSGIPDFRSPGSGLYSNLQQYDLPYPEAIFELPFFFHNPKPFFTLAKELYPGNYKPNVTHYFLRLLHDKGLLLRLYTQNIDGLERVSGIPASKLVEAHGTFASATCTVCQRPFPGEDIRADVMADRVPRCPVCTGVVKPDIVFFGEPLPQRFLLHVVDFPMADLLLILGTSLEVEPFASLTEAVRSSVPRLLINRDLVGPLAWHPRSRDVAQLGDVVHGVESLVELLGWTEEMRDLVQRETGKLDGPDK
Chain of human Matrix Metalloproteinase-9 (MMP9), MMP9 (gene 4318) (P14780 whole entry, looked up): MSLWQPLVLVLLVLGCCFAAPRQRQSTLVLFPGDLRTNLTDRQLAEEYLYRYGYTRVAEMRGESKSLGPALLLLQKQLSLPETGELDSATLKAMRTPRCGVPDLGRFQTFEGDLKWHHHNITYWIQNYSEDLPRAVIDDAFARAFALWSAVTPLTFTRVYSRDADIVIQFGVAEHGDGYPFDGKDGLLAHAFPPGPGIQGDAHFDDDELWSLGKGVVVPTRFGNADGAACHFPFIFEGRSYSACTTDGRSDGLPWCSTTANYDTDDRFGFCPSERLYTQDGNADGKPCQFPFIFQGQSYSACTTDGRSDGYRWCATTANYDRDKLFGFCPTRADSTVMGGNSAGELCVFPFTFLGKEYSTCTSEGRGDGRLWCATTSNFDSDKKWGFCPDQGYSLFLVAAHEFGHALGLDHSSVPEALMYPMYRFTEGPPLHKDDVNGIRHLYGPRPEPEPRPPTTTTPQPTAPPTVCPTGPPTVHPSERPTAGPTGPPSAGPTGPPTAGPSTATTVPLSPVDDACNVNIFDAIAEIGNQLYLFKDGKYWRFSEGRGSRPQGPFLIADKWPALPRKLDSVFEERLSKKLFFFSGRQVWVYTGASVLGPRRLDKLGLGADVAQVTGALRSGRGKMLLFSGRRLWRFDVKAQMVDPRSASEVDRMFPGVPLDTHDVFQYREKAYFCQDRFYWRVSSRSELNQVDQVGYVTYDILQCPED
Chain of Tyrosine-protein phosphatase non-receptor type 14 (Homo sapiens) (Q15678 whole entry, looked up): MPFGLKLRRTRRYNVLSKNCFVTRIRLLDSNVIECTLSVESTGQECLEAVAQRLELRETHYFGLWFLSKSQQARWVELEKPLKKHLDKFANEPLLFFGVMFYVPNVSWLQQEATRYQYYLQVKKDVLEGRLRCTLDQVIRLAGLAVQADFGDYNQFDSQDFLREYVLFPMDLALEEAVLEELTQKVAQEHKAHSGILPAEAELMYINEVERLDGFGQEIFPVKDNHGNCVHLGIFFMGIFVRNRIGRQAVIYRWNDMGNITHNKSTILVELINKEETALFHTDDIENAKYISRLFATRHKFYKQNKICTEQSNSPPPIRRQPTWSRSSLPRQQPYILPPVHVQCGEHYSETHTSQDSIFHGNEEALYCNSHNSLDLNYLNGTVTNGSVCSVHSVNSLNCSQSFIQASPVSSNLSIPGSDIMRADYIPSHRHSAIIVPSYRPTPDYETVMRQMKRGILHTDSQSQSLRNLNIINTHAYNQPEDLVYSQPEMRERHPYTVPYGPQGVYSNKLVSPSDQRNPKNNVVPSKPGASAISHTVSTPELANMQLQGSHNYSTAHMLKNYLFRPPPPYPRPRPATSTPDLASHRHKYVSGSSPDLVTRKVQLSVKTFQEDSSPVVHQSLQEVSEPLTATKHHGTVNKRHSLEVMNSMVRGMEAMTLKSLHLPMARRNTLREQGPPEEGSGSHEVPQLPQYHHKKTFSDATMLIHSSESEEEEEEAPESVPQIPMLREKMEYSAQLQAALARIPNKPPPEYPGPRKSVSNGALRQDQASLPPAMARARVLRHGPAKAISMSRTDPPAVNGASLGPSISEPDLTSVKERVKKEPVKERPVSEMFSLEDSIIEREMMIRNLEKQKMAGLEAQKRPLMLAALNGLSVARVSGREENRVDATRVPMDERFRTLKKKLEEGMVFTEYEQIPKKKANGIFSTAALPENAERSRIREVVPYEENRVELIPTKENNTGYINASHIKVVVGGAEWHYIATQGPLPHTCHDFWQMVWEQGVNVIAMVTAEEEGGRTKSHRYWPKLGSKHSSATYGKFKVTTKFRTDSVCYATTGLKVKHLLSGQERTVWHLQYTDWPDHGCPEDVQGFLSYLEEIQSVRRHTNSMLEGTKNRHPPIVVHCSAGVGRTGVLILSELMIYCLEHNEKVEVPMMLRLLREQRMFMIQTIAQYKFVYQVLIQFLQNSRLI
Chain of human Phosphodiesterase 4A1 (PDE4A1), PDE4A (gene 5141) (P27815 whole entry, looked up): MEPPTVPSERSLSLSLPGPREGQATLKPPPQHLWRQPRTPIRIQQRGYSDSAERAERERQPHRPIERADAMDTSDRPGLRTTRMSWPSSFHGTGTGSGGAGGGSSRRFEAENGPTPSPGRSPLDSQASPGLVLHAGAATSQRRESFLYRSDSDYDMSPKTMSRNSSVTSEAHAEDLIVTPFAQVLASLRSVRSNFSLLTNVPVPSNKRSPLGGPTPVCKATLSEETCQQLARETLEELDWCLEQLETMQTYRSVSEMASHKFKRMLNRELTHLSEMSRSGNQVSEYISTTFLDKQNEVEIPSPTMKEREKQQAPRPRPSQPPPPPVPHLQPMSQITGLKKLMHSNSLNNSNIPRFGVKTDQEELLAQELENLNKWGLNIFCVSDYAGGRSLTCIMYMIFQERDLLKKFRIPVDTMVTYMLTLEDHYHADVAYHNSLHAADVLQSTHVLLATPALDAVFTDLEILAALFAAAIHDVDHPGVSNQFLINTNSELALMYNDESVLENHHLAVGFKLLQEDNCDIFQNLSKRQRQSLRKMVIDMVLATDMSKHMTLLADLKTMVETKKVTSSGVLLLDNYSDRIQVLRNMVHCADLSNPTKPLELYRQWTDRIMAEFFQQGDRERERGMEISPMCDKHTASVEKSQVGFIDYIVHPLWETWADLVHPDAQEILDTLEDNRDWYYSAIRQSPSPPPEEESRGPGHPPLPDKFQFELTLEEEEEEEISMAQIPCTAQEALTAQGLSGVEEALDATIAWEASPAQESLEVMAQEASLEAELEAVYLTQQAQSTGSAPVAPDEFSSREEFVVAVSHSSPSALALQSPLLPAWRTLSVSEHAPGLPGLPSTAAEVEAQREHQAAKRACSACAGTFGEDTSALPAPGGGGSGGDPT
Chain of human Sirtuin 2 (SIRT2), SIRT2 (gene 22933) (Q8IXJ6 whole entry, looked up): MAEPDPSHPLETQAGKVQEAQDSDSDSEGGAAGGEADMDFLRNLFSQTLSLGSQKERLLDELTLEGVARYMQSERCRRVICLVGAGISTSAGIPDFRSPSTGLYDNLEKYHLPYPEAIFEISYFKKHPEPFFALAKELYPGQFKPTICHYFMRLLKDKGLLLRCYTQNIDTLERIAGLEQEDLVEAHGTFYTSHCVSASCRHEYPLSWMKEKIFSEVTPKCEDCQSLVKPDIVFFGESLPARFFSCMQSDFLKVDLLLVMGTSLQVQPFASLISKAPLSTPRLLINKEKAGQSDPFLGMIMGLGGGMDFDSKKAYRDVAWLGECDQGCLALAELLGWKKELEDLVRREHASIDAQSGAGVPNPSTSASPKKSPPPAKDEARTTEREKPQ

Broadly, the AC50 is the midpoint of the concentration-response curve, whichever way the signal moves. In the case of `C=CCOCC(O)CO` (configuration not stated), the half-maximal activity concentration (AC50) in [1] was 1.68 µM (active).

Consider `Cc1ccc(C(C)(C)O)cc1`, for which the AC50 in assay [1] is 4.24 µM (active).

Consider `C=CC(=O)OCC(CO)(COC(=O)C=C)COC(=O)C=C`, for which the AC50 in assay [1] was 10.5 µM (active).

As for `COC(=O)c1ccc(C(=O)OC)cc1`, in assay [1], the outcome was inactive.

On to `CCCOC(=O)CC`, for which the AC50 in assay [1] is 6.89 µM (active).

`C[C@]12CC[C@@H]3c4ccc(O)cc4CC[C@H]3[C@@H]1CC[C@@H]2O`: the compound was classed as inactive in assay [2] and in assay [3].

Take `CC(C)(O)CCc1ccccc1`: the result in assay [1] was inactive.

For the compound `C=C(C)C(N)=O`, the compound was called inactive in [4].

`OCCN1CCOCC1`: the AC50 in assay [1] is 4.96 µM (active).

Turning to `Nc1ccc(N)c([N+](=O)[O-])c1`, in assay [1], the AC50 is 4.96 µM (active) and 1.02 µM (active).

With `CC/C(=C(\c1ccccc1)c1ccc(OCCN(C)C)cc1)c1ccccc1`, the AC50 in [5] is 42.5 µM (active); in [9] it was 27.9 µM (active); in assay [11] it was 12.1 µM (active); in assay [2], 13.9 µM (active). In addition, the call in [6], in assay [7], in assay [8], in assay [1], in [10] and in assay [12] was inactive. Moreover, the result in assay [13] and in [3] was inactive.

Consider `C#C[C@]1(O)CC[C@H]2[C@@H]3CCc4cc(O)ccc4[C@H]3CC[C@@]21C`, for which the AC50 in assay [14] was 38.4 µM (active).

As for `CCCCCCCCCO`, in assay [1], the AC50 was 10.6 µM (active).

Turning to `O=C(c1ccc(OCCN2CCCCC2)cc1)c1c(-c2ccc(O)cc2)sc2cc(O)ccc12`, the AC50 is 17.4 µM (active) in assay [5]; 22.1 µM (active) in assay [8]; 16.7 µM (active) in assay [10]; 4.96 µM (active) in assay [4]; 5.48 µM (active) in [16]; 28 µM (active) in [17]. Further, the AC50 was 30.9 µM (active) in assay [11], 37.9 µM (active) in assay [2], 17.8 µM (active) in assay [19] and 17.4 µM (active) in assay [3]. Also, the call in assay [15], in assay [9], in assay [12] and in [18] was inactive.

For `CCOC(=O)C(=O)OCC`, the AC50 in assay [1] was 4.5 µM (active).

On to `CCCCOCCOCCO`, for which the outcome in [4] and in assay [20] was inactive.
